In PubChem BioAssay (EPA / NIEHS) one finds outcome data, which are given here for 31 compounds.

Inconclusive results are not listed. The source made the active and inactive calls. How the source made its calls: active means hit-call score of the fitted dose curve at least 0.9, where 1 is the maximum; inconclusive means response in the unintended direction; inactive means score below 0.9.

Test system in one experiment: not listed separately
The experiment in a line: TOX21_p53_BLA_p5_viability: Viability Assessment in the Tox21 HCT-116 p53 Agonism Beta-lactamase Assay, Phase 5 (AID 2283600). The essentials: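 Viability is taken from cellular ATP content, measured by luciferase luminescence in the same wells after the beta-lactamase ratio read. Cells are seeded at 4000 per well and exposed to DMSO-dissolved compounds, diluted 217-fold, for 16 h.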
As for `BrC(Br)C(Br)Br`, the compound was classed as inactive.

Regarding `CNc1c2c(nn1C)CCCC2`, the compound was classed as inactive. With `C[C@H]1NCc2cc(-c3ccc4c(=O)c(C(=O)O)cn(C5CC5)c4c3OC(F)F)ccc21`, the compound was classed as inactive.

On to `C[N+]1(C)CCN(CC(O)(c2ccccc2)C2CCCCC2)CC1` (stereo not given), for which the compound was classed as inactive.

In the case of `NS(=O)(=O)c1ccccc1Cl`, the call was inactive. On the same count and under the same terms, under `O=C1CCN(c2ccccc2)N1` stands “inactive”. On the same count and under the same terms, the value for `CO/N=C(\C(=O)N[C@@H]1C(=O)N2C(C(=O)O)=C(CSc3nc(C)c(CC(=O)O)s3)CS[C@H]12)c1csc(N)n1` was “inactive”.

`Nc1ccc(C(=O)O)c(O)c1`: the outcome was inactive. Regarding `CC(C)(O/N=C(\C(=O)N[C@@H]1C(=O)N2C(C(=O)[O-])=C(C[n+]3ccccc3)CS[C@H]12)c1csc(N)n1)C(=O)O`, the result was inactive. The same measure, in the same setting: under `CC1(C)OC[C@@H](COC(=O)CCc2ccc(OC[C@@H](O)CNCCNC(=O)N3CCOCC3)cc2)O1` stands “inactive”; under `Cc1nc2ccccc2s1`, “inactive”.

Turning to `CCOC(=O)c1ccc(OC(=O)CCCCCN=C(N)N)cc1`, the call was inactive. `CC[C@H]1OC(=O)C[C@@H](O)[C@H](C)[C@@H](O[C@@H]2O[C@H](C)[C@@H](O)[C@H](N(C)C)[C@H]2O)[C@@H](CCN2C[C@H](C)C[C@H](C)C2)C[C@@H](C)C(=O)/C=C/C(C)=C/[C@@H]1CO[C@@H]1O[C@H](C)[C@@H](O)[C@@H](OC)[C@H]1OC`: the compound was called inactive. For `C=C1C(=O)O[C@H]2[C@H]1CC/C(C)=C/CC[C@@]1(C)O[C@@H]21`, the compound was called inactive. The same measure, in the same setting: under `N=C(N)c1ccc(C=Cc2ccc(C(=N)N)cc2O)cc1` stands “inactive”; under `O=C(c1ccc(F)cc1)C1CCN(CCn2c(=S)[nH]c3ccccc3c2=O)CC1`, “inactive”. Same read-out and setting: the value for `CNC1(C)C2CCC(C2)C1(C)C` (stereo not given) was “inactive”; that for `O=C(O)C(O)[C@H](O)[C@@H](O)[C@H](O)[C@H](O)CO` (stereo not given in full) was “inactive”; that for `CC1CCCC(C)N1NC(=O)c1ccc(Cl)c(S(N)(=O)=O)c1` (stereo not given) was “inactive”.

In the case of `CC(C(=O)O)c1ccc2c(c1)Cc1cccnc1O2` (stereo not given), the result was inactive. On to `Nc1nc(N)c(-c2ccccc2)s1`, for which the result was inactive. Still for that read-out and setting: under `C/C(=C\C(=O)OCCCCCCCCC(=O)O)C[C@@H]1OC[C@H](C[C@@H]2O[C@H]2[C@@H](C)[C@H](C)O)[C@@H](O)[C@H]1O` stands “inactive”. `N[C@@H](CSCCCO)C(=O)O`: the call was inactive.

In the case of `Cn1nnnc1SCC1=C(C(=O)O)N2C(=O)[C@@H](NC(=O)[C@H](O)c3ccccc3)[C@H]2SC1`, the compound was classed as inactive. Turning to `CN(C)C(=O)Oc1ccc[n+](C)c1`, the call was inactive.

For another experiment, the target named is Cellular tumor antigen p53 (Homo sapiens) (UniProt P04637). The experiment in a line: TOX21_p53_BLA_p4_ratio: Tox21 HCT-116 p53 Agonism Beta-lactamase Assay, Ratio, Phase 4 (AID 2283601). The essentials: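 Signal is the blue/green (460nm/530nm) ratio of cleaved versus uncleaved CCF4-AM substrate, read after 2 h substrate loading. Cells were HCT116 carrying the p53-responsive beta-lactamase reporter, dosed 16 h at 37C, 5% CO2; CellTiter-Glo measured in parallel.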
Cellular tumor antigen p53 (Homo sapiens), sequence (P04637 whole entry, looked up): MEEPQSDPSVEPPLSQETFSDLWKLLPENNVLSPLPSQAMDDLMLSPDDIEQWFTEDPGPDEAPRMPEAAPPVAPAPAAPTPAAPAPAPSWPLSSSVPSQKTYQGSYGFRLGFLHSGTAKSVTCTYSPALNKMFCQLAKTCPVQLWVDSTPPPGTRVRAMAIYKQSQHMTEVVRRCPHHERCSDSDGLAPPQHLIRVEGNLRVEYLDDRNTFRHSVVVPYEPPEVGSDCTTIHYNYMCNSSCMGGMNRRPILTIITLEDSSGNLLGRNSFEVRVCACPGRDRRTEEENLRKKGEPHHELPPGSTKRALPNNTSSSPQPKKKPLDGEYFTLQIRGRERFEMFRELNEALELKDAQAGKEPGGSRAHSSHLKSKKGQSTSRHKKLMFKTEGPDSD
On to `O=C(CCN1CCN(CCO)CC1)N1c2ccccc2Sc2ccc(C(F)(F)F)cc21`, for which the result was inactive. Still for that read-out and setting: the value for `Nc1ccc(C(=O)O)c(O)c1` was “inactive”; that for `CC(C)(O/N=C(\C(=O)N[C@@H]1C(=O)N2C(C(=O)[O-])=C(C[n+]3ccccc3)CS[C@H]12)c1csc(N)n1)C(=O)O` was “inactive”; that for `CC1(C)OC[C@@H](COC(=O)CCc2ccc(OC[C@@H](O)CNCCNC(=O)N3CCOCC3)cc2)O1` was “inactive”.

As to `Cc1ccccc1C(=O)O`, the result was inactive. On the same count and under the same terms, under `O=C(c1ccc(F)cc1)C1CCN(CCn2c(=S)[nH]c3ccccc3c2=O)CC1` stands “inactive”; under `CNC1(C)C2CCC(C2)C1(C)C` (stereo not given), “inactive”; under `O=[N+]([O-])c1cc(Cl)c(Cl)c(Cl)c1Cl`, “inactive”. The same measure, in the same setting: under `Nc1nc(N)c(-c2ccccc2)s1` stands “inactive”; under `C/C(=C\C(=O)OCCCCCCCCC(=O)O)C[C@@H]1OC[C@H](C[C@@H]2O[C@H]2[C@@H](C)[C@H](C)O)[C@@H](O)[C@H]1O`, “inactive”; under `Cc1ccc(C(C)(C)c2ccc(C)cc2)cc1`, “inactive”. The same measure, in the same setting: the value for `CC#CCC(C)[C@H](O)/C=C/[C@@H]1[C@H]2C/C(=C/CCCC(=O)O)C[C@H]2C[C@H]1O` (stereo not given in full) was “inactive”.

`CCCCCCCCCCCCCCCC(=O)O[C@@H]1CC(C)=C(/C=C/C(C)=C/C=C/C(C)=C/C=C/C=C(C)/C=C/C=C(C)/C=C/C2=C(C)C[C@@H](OC(=O)CCCCCCCCCCCCCCC)CC2(C)C)C(C)(C)C1`: the result was inactive. The same measure, in the same setting: the value for `Cn1nnnc1SCC1=C(C(=O)O)N2C(=O)[C@@H](NC(=O)[C@H](O)c3ccccc3)[C@H]2SC1` was “inactive”; that for `CN(C)C(=O)Oc1ccc[n+](C)c1` was “inactive”.
